Assay outcomes as filed in PubChem BioAssay.
D1 potentiator = Potentiators of Human D1 Dopamine Receptor: qHTS | potentiation, % at 10 µM | HEK293 TREx D1 cells, calcium flux, dopamine EC20 potentiation | D(1A) dopamine receptor (Homo sapiens), P21728 | 360,000 compounds, 0.036% hits | AID 504651, 2011; in the data active = potentiation above about 30%; note: 0% is about no effect
Target sequence (P21728 whole entry, looked up): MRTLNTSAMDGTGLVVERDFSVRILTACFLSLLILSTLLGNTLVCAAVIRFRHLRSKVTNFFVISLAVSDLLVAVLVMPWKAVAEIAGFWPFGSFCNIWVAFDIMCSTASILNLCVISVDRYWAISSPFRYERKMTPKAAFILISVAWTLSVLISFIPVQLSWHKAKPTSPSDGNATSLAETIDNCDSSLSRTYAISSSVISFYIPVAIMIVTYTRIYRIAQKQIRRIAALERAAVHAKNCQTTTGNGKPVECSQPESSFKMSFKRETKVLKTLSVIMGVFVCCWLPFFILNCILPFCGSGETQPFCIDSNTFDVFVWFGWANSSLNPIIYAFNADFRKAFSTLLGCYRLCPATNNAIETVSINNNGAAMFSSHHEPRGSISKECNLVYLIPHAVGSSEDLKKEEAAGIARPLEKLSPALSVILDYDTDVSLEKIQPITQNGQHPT
TRHR enhancer-1 = qHTS for Small Molecule Agonists and Allosteric Enhancers of Human TRH Receptor: Primary Screen for Enhancers. Thyrotropin-releasing hormone receptor (Homo sapiens), P34981. TRHR cells, fluo-8 calcium fluorescence, EC20 TRH enhancement. enhancement, % at 2 µM. 360,000 compounds, 0.66% hits. AID 493056, 2011; in the data active = enhancement above about 30%; note: 0% is about no effect
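Enhancer read-out: after compound pinning and an initial kinetic agonist-mode read, an EC20 of TRH (10 nM final) was injected and fluo-8 calcium signal (Ex 480/Em 530) followed at 1 s/cycle for 100 cycles in TRHR-expressing cells.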
D1 antagonist = Antagonist of Human D 1 Dopamine Receptor: qHTS | AID 504652, 2011 | D(1A) dopamine receptor (Homo sapiens), P21728 | 360,000 compounds, 3.2% hits | HEK293 TREx D1 cells, calcium flux, dopamine EC80; hits give low values | activity change, negative = inhibition, % at 10 µM; in the data active = activity change below about -30%; note: % is set by controls: 0 for no effect and ±100 for the full control effect
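Cells carrying a force-coupled, tetracycline-inducible human D1 receptor report calcium flux. Each well gets a 10 s baseline, compound with 180 s monitoring, then an EC80 dopamine stimulus with a second 180 s kinetic read.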
D1 agonist = Allosteric Agonists of the Human D1 Dopamine Receptor: qHTS. D(1A) dopamine receptor (Homo sapiens), P21728. HEK293 T-REx D1 cells, calcium flux, agonist mode. activation, % at 2 µM. 360,000 compounds, 1% hits. AID 504660, 2011; note: 0% is about no effect
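Inducible HEK293 T-REx D1 cells, force-coupled to calcium signalling, were plated at 4000 cells/well with tetracycline and held overnight at 30 C. After no-wash calcium dye loading, compound-evoked calcium rise over 180 s flagged agonists.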
TRHR agonist-1 = qHTS for Small Molecule Agonists and Allosteric Enhancers of Human TRH Receptor: Primary Screen for Agonists. activation, % at 2 µM. 360,000 compounds, 0.18% hits. TRHR cells, calcium flux fluo-8, FDSS agonist mode. AID 493084, 2011. Thyrotropin-releasing hormone receptor (Homo sapiens), P34981; note: 0% is about no effect
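Steps: seed TRHR cells overnight; add fluo-8 no-wash Ca dye, RT 30 min–1.5 h; record 10 s baseline; pin-transfer compounds; monitor fluorescence 1 cycle/s for the agonist window. Calcium increases flag candidate agonists.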
TRHR enhancer-2 = qHTS for Small Molecule Agonists and Allosteric Enhancers of Human TRH Receptor: Confirmation Screen for Enhancers; TRH receptor cell assay, enhancer confirmation qHTS; activity change, negative = inhibition, % at 46.1 µM; 970 tested, under 10 active; shares compounds with TRHR enhancer-1; active = well fitted curve in the direction sought with a large enough effect; inconclusive = small, poorly fitted or top-dose-only effect, or another doubt; inactive = no such curve, though single readings can be large; an effect the other way counts as inactive or inconclusive;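 note: compound effect scored on response to added TRH at EC20 of 10 nM; 0% is about no effect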
TRHR agonist-2 = qHTS for Small Molecule Agonists and Allosteric Enhancers of Human TRH Receptor: Confirmation Screen for Agonists | TRHR-expressing cells, agonist activation read-out | shares compounds with TRHR enhancer-1 | AID 493078, 2011 | Potency, µM (highest dose often 46.1 µM), for inactives: top-dose activation, most hits filed as activators | 970 compounds, 8% hits; active = well fitted curve in the direction sought with a large enough effect; inconclusive = small, poorly fitted or top-dose-only effect, or another doubt; inactive = no such curve, though single readings can be large; an effect the other way counts as inactive or inconclusive; note: potency is the fitted concentration of half-maximal effect; 0% is about no effect; nearly all actives have a fitted effect of over 75% in size
The depositor's hits bear a star; ? = inconclusive; · = no result given; ! = not active in a repeat. A selection: hits, their analogues and other compounds. The true share with any hit is near 4.7%. Cut-off read from the data, not from the text of the source, unless noted: active = activation above about 30%; inactive = the rest.

SMILES	D1 potentiator	TRHR enhancer-1	D1 antagonist	D1 agonist	TRHR agonist-1	TRHR enhancer-2	TRHR agonist-2
COC(=O)c1cc2sccc2n1CC(=O)Nc1cccc(SC)c1	-6.9	44.9*	-4.7	5.9	-0.1	0.7	3.9%
CC(C)NC(=O)c1ccc(CN2CCC(Cc3ccccc3)CC2)cc1	-8.3	4.6	28.9	6.2	-0.2	·	·
Cc1cccc(NC(=O)c2c(C)oc3ncn(CC(C)C)c(=O)c23)n1	4.8	-7.3	0.1	-1.0	0.3	·	·
CCN1C(=O)c2cccc3c(S(=O)(=O)Nc4ccccc4OC)ccc1c23	-3.6	17.8	-9.8	-0.1	55.6*	-5.9	?
COC(=O)c1cccc(NC(=O)CN2CCc3ccccc3C2)c1	0.1	71.2*	-9.2	3.3	-0.4	-4.3	6.2%
COc1ccc(/C=N/NC(=O)c2cccc([N+](=O)[O-])c2)cc1OC(=O)c1ccccc1	-5.0	-1.2	-9.1	-2.4	0.4	·	·
Cn1c(-c2cccc(F)c2)nc2c1c(=O)[nH]c(=O)n2Cc1ccccc1	3.1	49.0*	1.1	2.1	-0.4	-3.4	-0.7%
COc1ccccc1NC(=O)CC1COc2ccccc2O1 (configuration not stated)	-4.0	46.5*	9.1	1.3	-0.4	4.7	1.4%
Cc1nnc(NC(=O)c2sc3nc(-c4cccs4)cc(C(F)(F)F)c3c2N)s1	-2.4	2.1	-30.1*	361.2*	51.7*	5.5	?
Cc1cc(=O)oc2c(CN3CCCC3)c(O)c(Cl)cc12	-3.0	59.3*	-12.4	17.5	-2.1	-11.8	3.4%
COc1ccc(OCCCC(=O)Nc2cccc([N+](=O)[O-])c2C)cc1	-3.9	5.6	-1.8	2.4	-0.2	·	·
COc1ccc(OCCSc2nnc(Cc3cccc4ccccc34)n2N)cc1	-2.2	-3.4	-19.7	2.9	-0.5	·	·
O=C(Nc1cccc2ncccc12)c1ccc(Cl)cc1	4.3	59.6*	0.4	2.9	0.1	2.1	-0.5%
COc1ccc(Nc2cc(C(=O)NCCc3ccc(C)cc3)c3ccccc3n2)c(OC)c1	0.5	-6.0	12.5	2.2	-0.9	·	·
O=C(N/N=C/c1ccccc1F)c1cccc2ccccc12	-6.0	-3.8	1.0	0.0	-0.7	·	·
OCC1(CCc2ccccc2)CCN(Cc2ccccc2Cl)CC1	-5.5	60.3*	19.7	8.1	3.0	-5.3	4.8%
Oc1c(C=C2N=c3ccccc3=N2)sc(=S)n1C1CCCCC1	-1.1	41.2*!	18.6	2.3	0.0	-2.2	-0.8%
COc1cc2c(-c3ccc(C)cc3)nc3c(c(C)nn3-c3ccccc3)c2cc1OC	-1.1	1.9	-1.2	2.3	-0.2	·	·
COc1cc(CNc2ncc(-c3ccc(Br)cc3)n2C)cc(OC)c1O	-8.9	41.1*	-41.9*	1.6	0.4	0.5	5.3%
O=C(c1ccccc1)c1ccc2nc(-c3ccc(NC(=O)c4ccccc4Br)cc3)[nH]c2c1	-3.2	21.9	-19.4	3.4	17.9	·	·
CC(C)(C)c1ccc(OCCCC(=O)NNC(=O)c2ccccc2O)cc1	-6.7	41.5*	-9.7	14.7	0.0	-3.8	0.3%
O=C(/C=C/c1cn(CC(O)CN2CCCCC2)c2ccccc12)c1cccs1 (configuration not stated)	-7.0	6.7	-0.4	46.2*	35.9*	4.9	?
Cc1c(Nc2nc(-c3cccc([N+](=O)[O-])c3)cs2)c(=O)n(-c2ccccc2)n1C	-3.1	48.1*	1.9	-0.1	-0.3	-1.3	1.0%
